Screening data from PubChem BioAssay.
Only some compounds are listed: those with a hit (about 4.6% of all), similar ones and a draw of the others.
TRHR PAM = TRH receptor (human) allosteric enhancement. enhancement, % at 2 µM. TRHR cells, fluo-8 calcium fluorescence, EC20 TRH enhancement. 360,000 compounds, 0.66% hits; in the data active = enhancement above about 30%
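TRHR-expressing cells loaded with fluo-8 calcium dye were read kinetically (ex 480/em 530) during compound addition, then stimulated with an EC20 of TRH (10 nM final). Enhancement of the Gq-mediated intracellular calcium response was scored.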
TRHR agonist = agonists of human TRH receptor | 360,000 compounds, 0.18% hits | TRHR cells, calcium flux fluo-8, FDSS agonist mode | activation, % at 2 µM | P34981
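TRHR-expressing cells loaded with fluo-8 calcium dye; 23 nL library compound pin-transferred, kinetic FDSS fluorescence (Ex 480/Em 530) recorded about 180 s for agonist-induced calcium release, before a 10 nM TRH EC20 addition for potentiator mode.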
D1 agonist = human D1 receptor agonism; HEK293 T-REx D1 cells, calcium flux, agonist mode; 360,000 compounds, 1% hits; activation, % at 2 µM; P21728
Target sequence (P21728 whole entry, looked up): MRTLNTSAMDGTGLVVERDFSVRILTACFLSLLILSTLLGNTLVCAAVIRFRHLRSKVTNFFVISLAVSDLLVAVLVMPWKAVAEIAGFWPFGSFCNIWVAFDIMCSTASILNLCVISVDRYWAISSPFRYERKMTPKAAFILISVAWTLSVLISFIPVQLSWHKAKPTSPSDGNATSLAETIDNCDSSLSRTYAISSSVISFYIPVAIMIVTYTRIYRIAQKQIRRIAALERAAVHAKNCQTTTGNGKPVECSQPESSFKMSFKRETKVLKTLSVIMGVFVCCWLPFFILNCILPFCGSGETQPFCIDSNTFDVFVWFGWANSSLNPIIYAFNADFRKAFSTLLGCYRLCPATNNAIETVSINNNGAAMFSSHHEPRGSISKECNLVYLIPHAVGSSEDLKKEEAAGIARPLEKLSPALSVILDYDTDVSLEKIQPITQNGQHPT
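Inducible HEK293 T-REx D1 cells, force-coupled to calcium signalling, were plated at 4000 cells/well with tetracycline and held overnight at 30 C. After no-wash calcium dye loading, compound-evoked calcium rise over 180 s flagged agonists.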
D1 potentiator = human D1 dopamine receptor positive modulation; HEK293 TREx D1 cells, calcium flux, dopamine EC20 potentiation; potentiation, % at 10 µM; 360,000 compounds, 0.036% hits; AID 504651; in the data active = potentiation above about 30%
D1 antagonist = antagonists of human D1 dopamine receptor; P21728; HEK293 TREx D1 cells, calcium flux, dopamine EC80; stronger effect = lower value; activity change, negative = inhibition, % at 10 µM; 360,000 compounds, 3.2% hits; AID 504652; in the data active = activity change below about -30%
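After overnight tetracycline induction at 30 C, force-coupled D1 HEK293 cells took up a no-wash calcium dye at room temperature. Compounds were added and monitored 180 s, and the response to EC80 dopamine was then recorded.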
A number is an active result. Rule as the data show it, unless noted: active = activation above about 30%; inactive = the rest.

How did CC(C)CC[n+]1ccn(-c2nc3ccccc3nc2[N-]S(=O)(=O)c2ccc(Cl)cc2)c1 do in these assays?
TRHR PAM: inactive; TRHR agonist: inactive; D1 agonist: inactive; D1 potentiator: inactive; D1 antagonist: inactive

How did c1ccc(-c2ccccc2OCCOCCN2CCCCC2)cc1 do in these assays?
TRHR PAM: inactive; TRHR agonist: inactive; D1 agonist: inactive; D1 potentiator: inactive; D1 antagonist: -47

What do the screens show for `COc1ccc2nc(SCC(=O)NC(C)C)[nH]c2c1`?
TRHR PAM: inactive; TRHR agonist: inactive; D1 agonist: inactive; D1 potentiator: inactive; D1 antagonist: inactive

Results for COc1ccc(CNCc2cccc(Oc3ccccc3)c2)cc1 ?
TRHR PAM: inactive; TRHR agonist: inactive; D1 agonist: 88; D1 potentiator: inactive; D1 antagonist: inactive

Results for COc1nc2c(s1)C(=O)NCCC2 ?
TRHR PAM: inactive; TRHR agonist: inactive; D1 agonist: inactive; D1 potentiator: inactive; D1 antagonist: inactive

What do the screens show for `CCN1CCN(c2ncnc3c2cnn3-c2ccc(Cl)cc2)CC1`?
TRHR PAM: inactive; TRHR agonist: inactive; D1 agonist: inactive; D1 potentiator: inactive; D1 antagonist: inactive

How did Cc1cc(Nc2cccc(C(F)(F)F)c2)nc2ccc(NC(=O)c3ccc(N(C)C)cc3)cc12 do in these assays?
TRHR PAM: inactive; TRHR agonist: inactive; D1 agonist: inactive; D1 potentiator: inactive; D1 antagonist: inactive

How did O=C(COc1ccc(S(=O)(=O)NC2CCCCC2)cc1)NC1CCCC1 do in these assays?
TRHR PAM: inactive; TRHR agonist: inactive; D1 agonist: inactive; D1 potentiator: inactive; D1 antagonist: -42.9

What do the screens show for `COC(=O)c1ccccc1NC1CC(=O)N(c2c(C)cccc2C)C1=O` (stereo unspecified)?
TRHR PAM: 33; TRHR agonist: inactive; D1 agonist: inactive; D1 potentiator: inactive; D1 antagonist: inactive

How did CCN(CC)CCNC(=O)c1ccc(NC(=O)c2ccc(C(=O)c3ccccc3)cc2)cc1 do in these assays?
TRHR PAM: inactive; TRHR agonist: inactive; D1 agonist: inactive; D1 potentiator: inactive; D1 antagonist: -37.8

Results for CCCS(=O)(=O)N1CCC(N2CCN(Cc3ccc(F)cc3)C(=O)C2=O)CC1 ?
TRHR PAM: inactive; TRHR agonist: inactive; D1 agonist: inactive; D1 potentiator: inactive; D1 antagonist: inactive

How did Cc1ccc(SCc2ccc(C(=O)Nc3cc([N+](=O)[O-])ccc3C)cc2)cc1 do in these assays?
TRHR PAM: inactive; TRHR agonist: inactive; D1 agonist: inactive; D1 potentiator: inactive; D1 antagonist: inactive

How did O=C(NCCC1=CCCCC1)c1ccc2c(c1)N(Cc1ccc(F)cc1)C(=O)c1ccccc1S2(=O)=O do in these assays?
TRHR PAM: inactive; TRHR agonist: inactive; D1 agonist: inactive; D1 potentiator: inactive; D1 antagonist: inactive

Results for CCOC(=O)/C(C#N)=C\c1ccc(O)c(OC)c1 ?
TRHR PAM: inactive; TRHR agonist: inactive; D1 agonist: inactive; D1 potentiator: inactive; D1 antagonist: inactive

How did CCN1CCN(c2c(S(=O)(=O)c3ccc(OC)cc3)cnc3cc(OC)c(OC)cc23)CC1 do in these assays?
TRHR PAM: inactive; TRHR agonist: inactive; D1 agonist: inactive; D1 potentiator: inactive; D1 antagonist: -40

What do the screens show for `COc1ccc(C)cc1N(CC(=O)N1CCCCCC1)S(=O)(=O)c1ccccc1`?
TRHR PAM: inactive; TRHR agonist: inactive; D1 agonist: inactive; D1 potentiator: inactive; D1 antagonist: inactive

Results for CC(=O)Nc1c(C(=O)Nc2cccc(C)c2)nnn1-c1ccc(C)cc1 ?
TRHR PAM: inactive; TRHR agonist: inactive; D1 agonist: inactive; D1 potentiator: inactive; D1 antagonist: -33.9

Results for C/C(=N\Nc1ccc(C#N)cc1[N+](=O)[O-])c1ccc(O)cc1 ?
TRHR PAM: inactive; TRHR agonist: inactive; D1 agonist: inactive; D1 potentiator: inactive; D1 antagonist: -43.1

What do the screens show for `CCOc1ccc(CNC(=O)c2cc3c(s2)-c2ccccc2OC3)cc1`?
TRHR PAM: inactive; TRHR agonist: inactive; D1 agonist: inactive; D1 potentiator: inactive; D1 antagonist: inactive

Results for Cc1ccc(Nc2nc(-c3cccnc3)cs2)cc1Cl ?
TRHR PAM: inactive; TRHR agonist: inactive; D1 agonist: inactive; D1 potentiator: inactive; D1 antagonist: inactive

What do the screens show for `COC(=O)CCn1nc(-c2ccc(C)cc2)c2ccccc2c1=O`?
TRHR PAM: inactive; TRHR agonist: inactive; D1 agonist: inactive; D1 potentiator: inactive; D1 antagonist: inactive

Results for CCCCOC(=O)CSc1nc(N)c(C#N)c(-c2ccc(OC)cc2)c1C#N ?
TRHR PAM: inactive; TRHR agonist: inactive; D1 agonist: inactive; D1 potentiator: inactive; D1 antagonist: inactive

Results for O=C(Nc1c2c(nc3ccccc13)CCCC2)c1ccccc1Cl ?
TRHR PAM: inactive; TRHR agonist: inactive; D1 agonist: inactive; D1 potentiator: inactive; D1 antagonist: inactive

What do the screens show for `Cc1ccc(Cn2nnc(C(=O)Nc3cc(C)ccc3C)c2N)cc1`?
TRHR PAM: inactive; TRHR agonist: inactive; D1 agonist: 40; D1 potentiator: inactive; D1 antagonist: inactive

What do the screens show for `CCS(=O)(=O)c1nc(NC(C)=O)n[nH]1`?
TRHR PAM: inactive; TRHR agonist: inactive; D1 agonist: inactive; D1 potentiator: inactive; D1 antagonist: -46

Results for O=C(N1CCOCC1)C12CC3CC(C1)CC(n1cnc(Cl)n1)(C3)C2 ?
TRHR PAM: 32; TRHR agonist: inactive; D1 agonist: inactive; D1 potentiator: inactive; D1 antagonist: inactive

How did COc1cc(OC)cc(-c2nnc(SCc3c(F)cccc3Cl)o2)c1 do in these assays?
TRHR PAM: inactive; TRHR agonist: inactive; D1 agonist: inactive; D1 potentiator: inactive; D1 antagonist: -33

Results for Cc1ccc(NC(=O)CN2CCN(S(=O)(=O)c3cccs3)CC2)cc1S(=O)(=O)N(C)C ?
TRHR PAM: inactive; TRHR agonist: inactive; D1 agonist: inactive; D1 potentiator: inactive; D1 antagonist: -36

How did Cc1cc(C)c2nc(N3CCCC(C(=O)NCc4ccccc4F)C3)sc2c1 (stereo unspecified) do in these assays?
TRHR PAM: inactive; TRHR agonist: inactive; D1 agonist: inactive; D1 potentiator: inactive; D1 antagonist: inactive

How did O=C(CCc1ccccc1)c1ccc2c(c1)OCCCO2 do in these assays?
TRHR PAM: inactive; TRHR agonist: inactive; D1 agonist: inactive; D1 potentiator: inactive; D1 antagonist: inactive

What do the screens show for `CCOC(=O)Cc1csc(NC(=O)c2cc(C)c(C)s2)n1`?
TRHR PAM: inactive; TRHR agonist: inactive; D1 agonist: inactive; D1 potentiator: inactive; D1 antagonist: -35
